This is part of a sample that, as a whole, favours compounds with a hit. Of some 83,000 tested, about 20% had one in any assay.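 48-hour exposure, single concentration, 96-well plates; percent growth endpoint where 0 means no net growth. Active: below 10.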 A number with no mark means an inactive call. The source made the active and inactive calls.

This test relates to SN12C renal. The test can be described thus: NCI-60 one-dose screen, 48 h (100 = growth as untreated, 0 = no growth, -100 = all killed). As to conditions: 10 µM unless noted.
With `CCCCCN(CCCCC)CCC[C@@H](C)[C@H]1CC[C@H]2[C@@H]3[C@H](OCCCN)C[C@@H]4C[C@H](OCCCN)CC[C@]4(C)[C@H]3C[C@H](OCCCN)[C@]12C`, the growth is 54.3%.

For the compound `O=C(CN1CCOCC1)Nc1ccc(Cn2nnc3c2C(=O)c2nnn(Cc4ccc(NC(=O)CN5CCOCC5)cc4)c2C3=O)cc1`, the growth is -32.1% (active). `COc1ccc(C(=O)/C=C/c2c(Cl)c3c(c(OC)c2Cl)OCC(=O)N3)cc1`: the growth was 27.8%. Under `CCOc1ccc(Nc2nc(-c3c(C)nc4ncccn34)cs2)cc1` stands 14.3%; under `CC1=C(NCCN2CCCC2)C(=O)c2c(OCc3ccc(C(F)(F)F)cc3)cccc2C1=O`, 86.1%; under `CC/C(=C(\c1ccc(O)cc1)c1ccc(OCCN(C)CCN(C)C(=O)CCCCC(=O)c2c(C)[nH]c(/C=C3\N=C(c4ccc[nH]4)C=C3OC)c2C)cc1)c1ccccc1`, 82.9%. Next, `O=C(CCCN1CCOCC1)Nc1ccc(Cn2nnc3c2C(=O)c2nnn(Cc4ccc(NC(=O)CCCN5CCOCC5)cc4)c2C3=O)cc1`: -40.7% (active); `COc1ccc2nc3cc(Cl)ccc3c(N3CCN(c4nccc(NCc5ccccc5)n4)CC3)c2c1`: 76%.

Consider `O=C1CC(c2nc3ccccc3[nH]2)CN1C1CCCCC1` (centres undefined), for which the growth is 108%. Under `O=C1Nc2ccccc2C12CC(c1ccc(Cl)cc1)=NN2` (centres undefined) stands 88.8%; under `O=C1/C(=C/c2ccc(Cl)cc2Cl)CN(S(=O)(=O)c2ccccc2)C/C1=C\c1ccc(Cl)cc1Cl`, -47.5% (active). Next, `O=C(CCCCN1CCOCC1)Nc1ccc(Cn2nnc3c2C(=O)c2nnn(Cc4ccc(NC(=O)CCCCN5CCOCC5)cc4)c2C3=O)cc1`: -46.6% (active); `COc1ccc2nc3cc(Cl)ccc3c(N3CCN(c4nccc(Nc5ccccc5)n4)CC3)c2c1`: 62%. Under `CC1=C(NCCN2CCCC2)C(=O)c2c(OCc3cccc(Cl)c3)cccc2C1=O` stands 75.2%; under `O=C(CCN1CCOCC1)Nc1ccc(Cn2nnc3c2C(=O)c2nnn(Cc4ccc(NC(=O)CCN5CCOCC5)cc4)c2C3=O)cc1`, -40.7% (active). On to `NC1=CSC2=N/C(=C\c3ccc(Cl)cc3)C(=O)N12`, for which the growth is 76.8%. Next, `Cc1sc2nc3[nH]/c(=C\c4ccc(Cl)cc4)c(=O)n3c(=O)c2c1C`: 98.1%; `COc1ccc2nc3cc(Cl)ccc3c(N3CCN(c4ccnc(N5CCN(C)CC5)n4)CC3)c2c1`: 36.9%. Under `CN(C)CCCC(=O)Nc1ccc(Cn2nnc3c2C(=O)c2nnn(Cc4ccc(NC(=O)CCCN(C)C)cc4)c2C3=O)cc1` stands -29.4% (active); under `CCCCCCCCCCCCCCCCNCCC[C@@H](C)[C@H]1CC[C@H]2[C@@H]3[C@H](OCCCN)C[C@@H]4C[C@H](OCCCN)CC[C@]4(C)[C@H]3C[C@H](OCCCN)[C@]12C`, -82.9% (active).

With `O=C(Nc1cccc2[nH]c(C(F)(F)F)nc12)c1ccc(Br)cc1F`, the growth is 26.5%. In the case of `CCCCNc1ccc2c3c1cccc3c(=O)n1c3ccccc3nc21`, the growth was 90.9%.

As to `COc1ccc(/C=C2\N=C3SC=C(N)N3C2=O)cc1`, the growth was 20.4%. For the compound `COc1ccc2nc3cc(Cl)ccc3c(N3CCN(c4nccc(Nc5ccc(Cl)cc5)n4)CC3)c2c1`, the growth is 74%. `CC1=C(NCCN2CCCC2)C(=O)c2c(OCc3ccc(F)c(Cl)c3)cccc2C1=O`: the growth was 71.2%. Under `O=C1C[C@H](N2C(=O)c3ccccc3S2(=O)=O)C2CO[C@@H]1O2` stands 91.8%; under `Cc1ccc(S(=O)(=O)n2cc(-c3csc(-c4cn(C)c5ncccc45)n3)c3ccccc32)cc1`, 77.6%; under `COc1ccc(-c2cnoc2-c2cc(OC)c3c(c2)OCCO3)cc1`, 9.42% (active). Next, `COc1ccccc1-c1ccc2c(N)c(C(=O)c3ccc4c(c3)OCO4)sc2n1`: 64.2%; `COc1ccc(/C=c2/c(=O)[nH]c3nc4sc(C)c(C)c4c(=O)n23)cc1`: 84%. Under `CC(=O)N1CC(Nc2ccc(OC(F)(F)F)cc2)=CC1=O` stands 56.7%; under `O=c1c2cccc3c(Nc4c(F)cccc4F)ccc(c32)c2nc3ccccc3n12`, 93.8%. `CCC(C)[C@@H]1NC(=O)[C@@H]2CCCN2C(=O)[C@H](Cc2ccccc2)NC(=O)[C@@H]2CCCN2C(=O)[C@H](Cc2ccccc2)NC(=O)[C@@H]2CCCN2C(=O)[C@H](Cc2ccccc2)NC1=O` (some centres undefined): the growth was 102%. Next, `O=C1CC(c2nc3ccccc3s2)CN1C1CCCCC1` (centres undefined): 93.5%; `Cc1cc(OCc2ccc(C(F)(F)F)cc2)c2c(c1)C(=O)C=C(NCCN1CCCC1)C2=O`: 79.4%; `O=C1Nc2ccccc2C12CC(c1ccccc1)=NN2` (centres undefined): 68.6%. Under `CCN(CC)CCC(=O)Nc1ccc(Cn2nnc3c2C(=O)c2nnn(Cc4ccc(NC(=O)CCN(CC)CC)cc4)c2C3=O)cc1` stands -50.1% (active); under `Cn1cc(-c2nc(-c3c[nH]c4ccccc34)cs2)c2cccnc21`, 52.7%; under `CCN(CC)CCCC(C)N/C(=C1\C(=O)NC(=O)\C1=C(/NC(C)CCCN(CC)CC)c1cccc(OC)c1)c1cccc(OC)c1` (centres undefined), 9.96% (active).
